Experimental findings from ChEMBL document CHEMBL3988442, “University of Dundee, Small-Polar-MMV Screening Library” (2021) are described below.

Set-up in all cases: scale not given: direction of the effect not stated beside the values
The target of test [1] is Protein translocase subunit SecA (Escherichia coli (strain K12)) (UniProt P10408). As to the kind of experiment: Assay to Identify E. coli SecA ATPase Inhibitors. The settings on record: 30 µM. Format: functional.
The target in test [2] is T1, Ubiquitin-activating enzyme e1, putative (Leishmania donovani (strain BPK282A1)) (UniProt E9BSI1).
T1 sequence (whole entry): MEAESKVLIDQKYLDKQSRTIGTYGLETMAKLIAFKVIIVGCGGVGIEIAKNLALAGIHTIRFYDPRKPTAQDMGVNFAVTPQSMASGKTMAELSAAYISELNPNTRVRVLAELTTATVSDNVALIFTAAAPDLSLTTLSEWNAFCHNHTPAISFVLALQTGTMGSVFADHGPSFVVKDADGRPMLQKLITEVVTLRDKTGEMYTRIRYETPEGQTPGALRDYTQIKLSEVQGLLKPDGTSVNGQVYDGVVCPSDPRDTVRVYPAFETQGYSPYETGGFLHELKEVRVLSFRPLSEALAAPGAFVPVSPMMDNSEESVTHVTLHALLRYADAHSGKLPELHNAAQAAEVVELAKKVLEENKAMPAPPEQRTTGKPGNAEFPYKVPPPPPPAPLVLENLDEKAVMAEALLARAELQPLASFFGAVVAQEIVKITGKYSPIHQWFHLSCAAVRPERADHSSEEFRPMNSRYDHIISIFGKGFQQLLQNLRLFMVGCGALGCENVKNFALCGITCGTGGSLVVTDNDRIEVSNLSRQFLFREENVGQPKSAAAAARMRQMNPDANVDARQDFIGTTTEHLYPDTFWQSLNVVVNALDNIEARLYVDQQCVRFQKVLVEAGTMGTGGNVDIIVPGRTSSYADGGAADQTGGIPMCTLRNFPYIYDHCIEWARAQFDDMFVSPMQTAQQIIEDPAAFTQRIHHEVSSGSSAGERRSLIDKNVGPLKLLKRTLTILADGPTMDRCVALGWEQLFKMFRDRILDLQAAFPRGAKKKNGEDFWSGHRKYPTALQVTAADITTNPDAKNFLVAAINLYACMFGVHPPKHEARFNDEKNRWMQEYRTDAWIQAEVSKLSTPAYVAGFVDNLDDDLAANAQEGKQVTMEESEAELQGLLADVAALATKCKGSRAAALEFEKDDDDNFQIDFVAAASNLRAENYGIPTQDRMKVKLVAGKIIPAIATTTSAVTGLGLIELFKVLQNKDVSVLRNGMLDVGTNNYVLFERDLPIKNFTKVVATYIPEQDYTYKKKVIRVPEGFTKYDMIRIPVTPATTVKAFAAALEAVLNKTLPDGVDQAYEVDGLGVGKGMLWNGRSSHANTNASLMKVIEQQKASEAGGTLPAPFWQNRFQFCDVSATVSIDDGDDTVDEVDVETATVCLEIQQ
Briefly: Leishmania donovani Ubiquitin Activating Enzyme (LdE1). The settings on record: 30 µM. The test is classed as functional.

Test [3] has as its target AMP-activated protein kinase, AMPK (Homo sapiens) (UniProt P54646+O43741+P54619+Q9UGJ0+Q9Y478+Q13131+Q9UGI9). As to the kind of experiment: AMP-dependent Kinase enzyme assay. An in vitro enzyme assay that detects ADP turnover that is directly proportional to AMPK activity. This uses naive AMPK that is activated during the assay with MK-8722. The test is classed as functional. The settings on record: 30 µM.

Test [4] concerns the target Sialic acid-binding Ig-like lectin 9 (Homo sapiens) (UniProt Q9Y336). Briefly: Hs-Siglec9 ALPHAscreen SOP 20170721. To be noted: 10 µM.
The subject of test [5] is Trypanosoma cruzi. Briefly: Trypanosoma cruzi phosphomannomutase and mannose-1-phosphate guanylyltransferase assay. The test is classed as functional. To be noted: 10 µM.
The target in test [6] is T2, Arginase-2, mitochondrial (Homo sapiens) (UniProt P78540).
T2 sequence (whole entry): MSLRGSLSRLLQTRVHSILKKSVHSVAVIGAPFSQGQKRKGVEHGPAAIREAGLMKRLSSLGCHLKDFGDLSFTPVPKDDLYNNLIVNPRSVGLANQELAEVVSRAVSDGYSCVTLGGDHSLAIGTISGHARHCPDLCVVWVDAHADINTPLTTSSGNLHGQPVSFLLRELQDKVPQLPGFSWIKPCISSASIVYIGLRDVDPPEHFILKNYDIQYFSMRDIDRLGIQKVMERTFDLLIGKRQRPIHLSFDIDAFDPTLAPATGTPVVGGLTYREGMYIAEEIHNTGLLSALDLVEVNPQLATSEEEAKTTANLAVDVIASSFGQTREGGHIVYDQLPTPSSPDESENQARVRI
As to the kind of experiment: in vitro enzyme assay to detect the production of urea directly proportional to the activity of Arginase II. Further: in the data most compounds retested in dose-response had high values. Format: functional. The settings on record: 33.3 µM.

In test [7] the target is T3, Proteasome subunit beta (Trypanosoma cruzi) (UniProt O96673).
T3 sequence (whole entry): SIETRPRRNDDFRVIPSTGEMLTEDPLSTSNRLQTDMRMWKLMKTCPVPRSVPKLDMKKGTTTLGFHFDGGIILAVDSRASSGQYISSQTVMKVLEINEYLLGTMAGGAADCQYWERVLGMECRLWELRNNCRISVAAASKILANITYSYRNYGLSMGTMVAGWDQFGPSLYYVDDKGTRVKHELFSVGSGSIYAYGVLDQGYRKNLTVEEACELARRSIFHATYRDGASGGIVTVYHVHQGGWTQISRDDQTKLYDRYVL
Briefly: Trypanosoma cruzi proteasome chymotrypsin-like activity (TcProtChymo) assay. Further: in the data most compounds retested in dose-response had high values. Format: functional. The settings on record: 9.37 µM.

Test [8] is filed under the species Homo sapiens. As to the kind of experiment: To identify inhibition of the IFN signalling (Jak-Stat) pathway via expression of an eGFP reporter gene under the control of an IFN-stimulated response element (ISRE) containing MxA promoter. Format: functional. To be noted: 30 µM. (In general: In a reporter assay the amount or activity of a reporter protein is the signal.)

Test [9] deals with T4, Tyrosyl-tRNA synthetase, putative (Trypanosoma cruzi (strain CL Brener)) (UniProt Q4DSP6).
T4 sequence (whole entry): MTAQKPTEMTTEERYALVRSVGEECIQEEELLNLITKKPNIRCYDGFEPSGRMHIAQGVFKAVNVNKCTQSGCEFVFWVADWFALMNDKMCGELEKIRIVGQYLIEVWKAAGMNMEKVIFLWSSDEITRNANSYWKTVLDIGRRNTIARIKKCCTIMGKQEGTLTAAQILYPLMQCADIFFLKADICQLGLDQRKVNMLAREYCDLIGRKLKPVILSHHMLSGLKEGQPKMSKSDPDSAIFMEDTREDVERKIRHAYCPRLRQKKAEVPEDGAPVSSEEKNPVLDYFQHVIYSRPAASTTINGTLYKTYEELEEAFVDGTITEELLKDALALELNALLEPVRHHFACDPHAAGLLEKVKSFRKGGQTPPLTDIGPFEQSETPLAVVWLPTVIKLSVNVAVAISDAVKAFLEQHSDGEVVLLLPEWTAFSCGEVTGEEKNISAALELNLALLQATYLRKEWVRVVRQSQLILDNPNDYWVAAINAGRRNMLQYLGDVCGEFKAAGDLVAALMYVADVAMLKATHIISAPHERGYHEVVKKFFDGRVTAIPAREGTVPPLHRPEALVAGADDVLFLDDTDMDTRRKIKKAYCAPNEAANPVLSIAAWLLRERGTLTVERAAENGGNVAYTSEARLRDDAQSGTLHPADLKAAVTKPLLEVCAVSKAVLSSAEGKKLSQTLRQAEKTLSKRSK
Briefly: Trypanosoma cruzi tyrosyl tRNA synthetase (TcYRS) _High Tyrosine SOP. Further: in the data most compounds retested in dose-response had high values. The test is classed as functional. To be noted: 30 µM.

The target in test [10] is T4, Tyrosyl-tRNA synthetase, putative (Trypanosoma cruzi (strain CL Brener)). As to the kind of experiment: Trypanosoma cruzi tyrosyl tRNA synthetase (TcYRS) SOP. Format: functional. To be noted: 30 µM.
Test [11] concerns the target Chromo domain-containing protein 1 (Saccharomyces cerevisiae (strain ATCC 204508 / S288c) (Baker's yeast)) (UniProt P32657). Briefly: ScCHD-1 Enzyme Inhibition Assay. Further: in the data most compounds retested in dose-response had high values. To be noted: 30 µM. Format: functional.

For some of these results: Results with a measured potency or affinity are listed apart.

Sequence of Protein translocase subunit SecA (Escherichia coli (strain K12)) (P10408 whole entry): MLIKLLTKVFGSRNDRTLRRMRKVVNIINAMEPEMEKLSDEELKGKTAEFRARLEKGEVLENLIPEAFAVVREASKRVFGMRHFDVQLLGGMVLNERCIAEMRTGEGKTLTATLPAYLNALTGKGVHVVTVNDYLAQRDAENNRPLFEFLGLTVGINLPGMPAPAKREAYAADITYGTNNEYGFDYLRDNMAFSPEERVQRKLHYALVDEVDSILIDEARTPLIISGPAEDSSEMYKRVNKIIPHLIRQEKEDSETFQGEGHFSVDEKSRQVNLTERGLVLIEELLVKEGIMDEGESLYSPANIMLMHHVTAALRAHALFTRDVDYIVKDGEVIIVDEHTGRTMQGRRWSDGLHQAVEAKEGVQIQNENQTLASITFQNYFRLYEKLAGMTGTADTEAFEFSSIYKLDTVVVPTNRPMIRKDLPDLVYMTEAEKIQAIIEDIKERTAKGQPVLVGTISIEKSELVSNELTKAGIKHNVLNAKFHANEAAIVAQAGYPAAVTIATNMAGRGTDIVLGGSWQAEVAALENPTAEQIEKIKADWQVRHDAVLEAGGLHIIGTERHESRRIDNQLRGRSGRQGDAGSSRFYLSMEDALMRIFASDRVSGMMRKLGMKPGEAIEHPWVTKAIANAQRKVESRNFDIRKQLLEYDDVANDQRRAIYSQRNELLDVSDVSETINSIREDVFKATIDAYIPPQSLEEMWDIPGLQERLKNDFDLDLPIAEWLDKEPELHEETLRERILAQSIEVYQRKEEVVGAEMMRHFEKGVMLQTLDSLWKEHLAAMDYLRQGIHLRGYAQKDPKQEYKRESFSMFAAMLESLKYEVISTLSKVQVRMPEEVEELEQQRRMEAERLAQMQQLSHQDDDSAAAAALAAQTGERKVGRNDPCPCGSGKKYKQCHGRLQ
Sequence of Sialic acid-binding Ig-like lectin 9 (Homo sapiens) (Q9Y336 whole entry): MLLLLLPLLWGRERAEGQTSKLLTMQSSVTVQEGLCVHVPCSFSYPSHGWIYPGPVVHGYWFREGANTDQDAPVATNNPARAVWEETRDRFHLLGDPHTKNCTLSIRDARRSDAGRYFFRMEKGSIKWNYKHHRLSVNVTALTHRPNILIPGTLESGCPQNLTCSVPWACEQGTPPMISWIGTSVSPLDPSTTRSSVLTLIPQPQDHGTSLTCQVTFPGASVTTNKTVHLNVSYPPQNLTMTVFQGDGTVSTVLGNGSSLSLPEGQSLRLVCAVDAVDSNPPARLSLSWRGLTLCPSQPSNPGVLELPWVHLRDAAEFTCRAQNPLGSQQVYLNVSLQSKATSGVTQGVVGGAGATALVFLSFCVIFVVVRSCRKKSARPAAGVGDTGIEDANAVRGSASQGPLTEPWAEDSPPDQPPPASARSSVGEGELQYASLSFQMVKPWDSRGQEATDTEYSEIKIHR
Sequence of Chromo domain-containing protein 1 (Saccharomyces cerevisiae (strain ATCC 204508 / S288c) (Baker's yeast)) (P32657 whole entry, the tested form may be a part): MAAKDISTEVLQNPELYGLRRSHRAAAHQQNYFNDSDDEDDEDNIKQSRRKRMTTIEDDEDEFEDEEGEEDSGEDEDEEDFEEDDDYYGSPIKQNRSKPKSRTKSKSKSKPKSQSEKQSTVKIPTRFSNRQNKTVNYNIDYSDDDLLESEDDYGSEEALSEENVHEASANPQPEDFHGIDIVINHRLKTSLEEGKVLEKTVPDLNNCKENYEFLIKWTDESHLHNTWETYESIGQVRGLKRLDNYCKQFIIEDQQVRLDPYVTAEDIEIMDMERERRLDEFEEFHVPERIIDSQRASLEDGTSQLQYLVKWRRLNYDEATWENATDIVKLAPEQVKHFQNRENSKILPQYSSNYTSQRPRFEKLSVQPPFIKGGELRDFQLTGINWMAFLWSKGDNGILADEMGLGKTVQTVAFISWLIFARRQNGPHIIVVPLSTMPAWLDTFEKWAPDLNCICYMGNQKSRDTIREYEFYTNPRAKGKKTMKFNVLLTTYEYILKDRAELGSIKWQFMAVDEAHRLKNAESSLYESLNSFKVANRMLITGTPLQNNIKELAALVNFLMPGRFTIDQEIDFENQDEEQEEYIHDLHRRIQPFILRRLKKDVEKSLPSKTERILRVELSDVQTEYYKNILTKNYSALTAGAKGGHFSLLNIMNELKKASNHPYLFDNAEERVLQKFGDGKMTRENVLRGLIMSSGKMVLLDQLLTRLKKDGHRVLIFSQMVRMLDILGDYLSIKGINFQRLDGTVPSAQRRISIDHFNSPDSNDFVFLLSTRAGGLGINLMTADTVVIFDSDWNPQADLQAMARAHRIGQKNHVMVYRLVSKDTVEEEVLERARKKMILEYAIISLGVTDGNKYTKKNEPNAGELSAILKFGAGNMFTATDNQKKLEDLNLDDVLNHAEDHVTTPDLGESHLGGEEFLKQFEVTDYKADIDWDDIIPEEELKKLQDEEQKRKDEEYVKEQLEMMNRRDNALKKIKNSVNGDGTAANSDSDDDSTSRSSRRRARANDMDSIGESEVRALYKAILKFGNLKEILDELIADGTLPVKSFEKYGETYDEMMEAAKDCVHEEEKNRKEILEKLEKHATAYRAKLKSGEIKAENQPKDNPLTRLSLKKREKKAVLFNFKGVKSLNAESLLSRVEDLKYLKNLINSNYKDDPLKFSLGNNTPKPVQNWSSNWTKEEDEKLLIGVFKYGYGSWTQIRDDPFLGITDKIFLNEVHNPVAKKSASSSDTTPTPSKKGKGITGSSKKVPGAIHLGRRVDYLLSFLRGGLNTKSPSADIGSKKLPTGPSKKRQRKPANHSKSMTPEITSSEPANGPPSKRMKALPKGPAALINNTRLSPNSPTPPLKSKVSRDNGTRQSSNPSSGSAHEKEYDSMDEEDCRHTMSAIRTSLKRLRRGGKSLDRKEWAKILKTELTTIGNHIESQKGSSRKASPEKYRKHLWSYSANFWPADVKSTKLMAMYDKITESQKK

For `CN(c1ccc(F)c(F)c1)S(=O)(=O)c1cc(C(=O)O)cs1`, the Percent Effect was -0.362% in test [1]; -5.41% in test [2]; -0.676% in test [3]; 1.81% in test [4]; -6.32% in [5]; -1.6% in [6]. Besides, the Percent Effect was -5.95% in test [7]; 10.4% in test [8]; -0.493% in test [9]; -1.24% in test [10]; -2.7% in test [11].

Consider `Cn1ncc2c(=O)[nH]c(CN3CCCC3CC3CCCCC3)nc21` (stereo not drawn), for which the Percent Effect in [1] was -1.58%; in test [2] it was 21.1%; in test [3], -3.55%; in test [4] it was 4.78%; in [5] it was 3.83%; in test [6] it was 0.719%. The Percent Effect in test [7] is 6.85%; in [8], 17.1%; in [9], 6.4%; in test [10], 25.9%; in test [11], -8.17%.

Turning to `N#Cc1ccnc(N2CCC(c3nccn3Cc3cscn3)CC2)c1`, the Percent Effect in test [1] was -1.75%; in test [2], 13.3%; in test [3], 2.35%; in [4] it was 5.36%; in test [5], 3.8%; in test [6] it was 0%. The Percent Effect in test [7] was 15.5%; in test [8] it was 21.8%; in [9], 4.92%; in test [10] it was 13.6%; in test [11] it was -7.45%.

Turning to `COc1cc(C)nc(N2CCN(C(=O)CCc3nccs3)CC2)n1`, the Percent Effect was -6.4% in test [1]; 0% in test [2]; 2.65% in test [3]; 3.42% in test [4]; -5.6% in test [5]; -3.33% in [6]. In addition, the Percent Effect was 14.5% in [7]; 30.1% in test [8]; -2.65% in test [9]; 2.44% in [10]; -4.19% in [11].

Regarding `Cc1noc(CCCC(=O)NC(C)c2cn(-c3ccccc3)nn2)n1` (stereo not drawn), the Percent Effect in test [1] was -1.64%; in test [2], 0%; in [3], 3.68%; in [4] it was 6.5%; in [5], 6.58%; in test [6], 1.15%. In addition, the Percent Effect in test [7] was 6.35%; in test [8], -19.3%; in [9], 2.45%; in test [10], 4.88%; in test [11] it was -6.39%.

In the case of `CN1CCOC(CN(C(=O)CC2CCCC2)c2nccs2)C1` (stereo not drawn), the Percent Effect was -0.692% in test [1]; 0% in test [2]; 6.23% in [3]; 8.01% in test [4]; 0.464% in test [5]; -4.25% in test [6]. Moreover, the Percent Effect in test [7] is -2.69%; in test [8], 7.78%; in [9], -3.96%; in [10], -6.1%; in [11] it was 2.72%.

For the compound `CCn1nc(C)c(CNC(=O)c2cn(CC3CCCO3)nn2)c1C` (stereo not drawn), the Percent Effect in test [1] is -6.8%; in [2], 0%; in [3], -1.16%; in [4], 7.76%; in test [5] it was 2.24%; in [6], 2.08%. For the same compound, the Percent Effect in test [7] is 2.27%; in test [8] it was 6.98%; in test [9], 6.01%; in test [10] it was 11.1%; in test [11], -0.117%.

`NC(=O)COc1ccc(CNCc2ccc(F)cc2F)cc1`: the Percent Effect in test [1] was -2.69%; in test [2], 6.94%; in [3], -4.07%; in test [4], 9.21%; in test [5], 3.01%; in test [6], 24.7%. For the same compound, the Percent Effect in [7] is 8.42%; in test [8], -28.4%; in test [9] it was 9.47%; in test [10] it was 12.8%; in [11] it was -5.67%.
